Results filed as inconclusive are left out. Activity calls are given as the source filed them. Unless noted, calls follow the shape of the dose curve; as a rule, active = well fitted inhibition curve with a large enough effect; inconclusive = small, poorly fitted or top-dose-only effect; inactive = no such curve, though single readings can be large or run the other way.
How the values were obtained:
[1] = Primary qHTS for inhibitors of nuclear receptor binding SET domain protein 2 (NSD2) in an RCH-ACV wild type WT cells (2C) (AID 1645877); also: nearly all actives have a fitted effect of over 70% in size
[2] = target: Catechol O-methyltransferase (Homo sapiens) (UniProt P21964); assay: Confirmatory Screen for Target Class Profiling of Small Molecule Inhibitors of Methyltransferases (AID 1745852; calls by dose curve; as to activity change, negative = inhibition: % is scaled to controls: 0 for no effect and ±100 for the full control effect); settings: MTase-Glo luminescence, SAH detection, recombinant enzyme; measured here: COMT max response; stronger effect = lower value
[3] = target: Guanidinoacetate N-methyltransferase (Homo sapiens) (UniProt Q14353); assay: as above; settings: activity change, negative = inhibition: at 57.3 µM (top of the series) unless noted
[4] = target: Nicotinamide N-methyltransferase (Homo sapiens) (UniProt P40261); assay: as above; settings: MTase-Glo luminescence, SAH detection, recombinant enzyme; measured here: NNMT max response; stronger effect = lower value
[5] = target: Phenylethanolamine N-methyltransferase (Homo sapiens) (UniProt P11086); assay: as above; settings: MTase-Glo luminescence, SAH detection, recombinant enzyme; measured here: PNMT max response; stronger effect = lower value
Potency is read from the fitted curve at half-maximal effect.

Sequence of Nicotinamide N-methyltransferase (Homo sapiens) (P40261 whole entry, looked up): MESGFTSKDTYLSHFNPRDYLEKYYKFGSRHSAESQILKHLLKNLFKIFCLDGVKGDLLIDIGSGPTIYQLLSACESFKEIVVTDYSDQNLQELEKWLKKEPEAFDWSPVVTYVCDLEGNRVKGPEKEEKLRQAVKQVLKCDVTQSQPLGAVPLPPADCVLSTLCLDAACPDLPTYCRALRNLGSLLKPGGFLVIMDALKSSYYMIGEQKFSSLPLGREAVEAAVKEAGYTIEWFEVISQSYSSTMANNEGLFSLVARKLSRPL
Sequence of Phenylethanolamine N-methyltransferase (Homo sapiens) (P11086 whole entry, looked up): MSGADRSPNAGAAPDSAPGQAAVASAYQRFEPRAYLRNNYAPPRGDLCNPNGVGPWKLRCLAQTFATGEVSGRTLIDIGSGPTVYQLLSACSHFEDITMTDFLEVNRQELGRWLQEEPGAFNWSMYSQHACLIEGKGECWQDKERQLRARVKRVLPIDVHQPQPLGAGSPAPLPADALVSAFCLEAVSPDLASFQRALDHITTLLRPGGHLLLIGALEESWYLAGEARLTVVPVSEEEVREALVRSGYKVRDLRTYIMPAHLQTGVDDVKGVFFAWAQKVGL
Sequence of Catechol O-methyltransferase (Homo sapiens) (P21964 whole entry, looked up): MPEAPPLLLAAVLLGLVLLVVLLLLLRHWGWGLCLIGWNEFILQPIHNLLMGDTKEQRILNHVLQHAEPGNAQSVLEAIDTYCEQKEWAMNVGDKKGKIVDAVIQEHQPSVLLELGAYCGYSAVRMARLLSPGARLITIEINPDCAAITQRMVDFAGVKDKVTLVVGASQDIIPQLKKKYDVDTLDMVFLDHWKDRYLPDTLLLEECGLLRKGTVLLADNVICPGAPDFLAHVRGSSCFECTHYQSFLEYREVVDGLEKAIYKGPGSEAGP

Question: What does the source list for `CNC(=O)c1ccccc1Nc1nc(Nc2ccc(N3CCNCC3)cc2)ncc1Cl`?
Answer: Potency [1]: inactive; activity [2]: -21.5%; activity change, negative = inhibition [3]: -14.2%; activity [4]: -58.7%; activity [5]: -30.9%

Question: With `c1cn2cc(-c3ccc4cn[nH]c4c3)nc(Nc3ccc(N4CCOCC4)cc3)c2n1` as the compound, how does the Potency [1] read?
Answer: 0.409 µM (active)

Question: And the activity [2]?
Answer: -53.7%

Question: And the Potency [3]?
Answer: 21.5 µM (active)

Question: What about the activity [4] of the same compound?
Answer: -49.6%

Question: And the activity [5]?
Answer: -53.5%

Question: Which Potency [1] does the source give for `CN(C)c1nc(NC2CCC(NC(=O)c3ccc(F)c(F)c3)CC2)nc2ccccc12` (stereo not given) here?
Answer: 6.49 µM (active)

Question: What about the activity [2] of the same compound?
Answer: -11.9%

Question: And the activity change, negative = inhibition [3]?
Answer: 0.153%

Question: And the activity [4]?
Answer: -27.9%

Question: And the activity [5]?
Answer: -21.7%

Question: With `CN(CCc1ccc(Nc2ncc(-c3cccnc3)s2)cc1)Cc1ccccc1` as the compound, how does the Potency [1] read?
Answer: 9.16 µM (active)

Question: And the activity [2]?
Answer: -0.695%

Question: And the activity change, negative = inhibition [3]?
Answer: 0%

Question: What about the activity [4] of the same compound?
Answer: -47.4%

Question: What about the activity [5] of the same compound?
Answer: -13.5%

Question: What does the source list for `CC1(C)[C@@H](O)CC[C@]2(C)[C@H]3CC=C4[C@@H]5C[C@](C)(C(=O)O)CC[C@]5(C)CC[C@@]4(C)[C@]3(C)CC[C@@H]12`?
Answer: Potency [1]: inactive; activity [2]: -16.8%; Potency [3]: 27.1 µM (active); activity [4]: -38.7%; activity [5]: -42.7%

Question: Which results are given for `COc1cc(/C=C/C(=O)OC[C@H]2O[C@@](CO)(O[C@H]3O[C@H](CO)[C@@H](O)[C@H](O)[C@H]3O)[C@@H](OC(=O)/C=C/c3ccc(O)c(OC)c3)[C@@H]2O)ccc1O`?
Answer: Potency [1]: inactive; activity [2]: -51%; activity change, negative = inhibition [3]: -4.9% [at 19.1 µM]; activity [4]: -6.08%; activity [5]: -2.86%

Question: What does the source list for `Nc1nc(-n2cc(C(=O)O)c(=O)c3cc(F)c(N4CC(O)C4)c(Cl)c32)c(F)cc1F`?
Answer: Potency [1]: inactive; activity [2]: -21.4%; activity change, negative = inhibition [3]: 0.345%; activity [4]: -1.6%; activity [5]: -1.85%

Question: Which Potency [1] does the source give for `C=C(C)C1Cc2cc(C(=O)OC3OC(CO)C(O)C(O)C3O)ccc2O1` (stereo not given) here?
Answer: inactive

Question: And the activity [2]?
Answer: -58%

Question: And the activity change, negative = inhibition [3]?
Answer: -3.06%

Question: And the activity [4]?
Answer: -2.77%

Question: What about the activity [5] of the same compound?
Answer: -3.74%

Question: Which Potency [1] does the source give for `CC1(C)CC[C@]2(C(=O)O[C@@H]3O[C@H](CO)[C@@H](O)[C@H](O)[C@H]3O)CC[C@]3(C)C(=CCC4[C@@]5(C)C[C@@H](O)[C@H](O)[C@@](C)(CO)C5CC[C@]43C)C2[C@@H]1O` (stereo not given in full) here?
Answer: inactive

Question: What about the activity [2] of the same compound?
Answer: -79.9%

Question: And the activity change, negative = inhibition [3]?
Answer: -0.535% [at 19.1 µM]

Question: And the activity [4]?
Answer: -4%

Question: And the activity [5]?
Answer: -1.38%

Question: Which results are given for `COC(=O)C1=C2Nc3ccccc3C23CCN2CCCC(C(C)O)(C1)C23` (stereo not given)?
Answer: Potency [1]: inactive; activity [2]: -1.85%; activity change, negative = inhibition [3]: 0%; activity [4]: 2.66%; activity [5]: -1.29%

Question: What does the source list for `Cc1c[nH]c2nccc(Oc3c(F)cc(Nc4cc(Cl)nc(N)n4)cc3F)c12`?
Answer: Potency [1]: 0.731 µM (active); activity [2]: -14.6%; activity change, negative = inhibition [3]: 0%; activity [4]: -27.7%; activity [5]: -3.98%

Question: With `CC1CCC2(CO)C(C(=O)O)=CCCC2C1(C)CCc1ccoc1` (stereo not given) as the compound, how does the Potency [1] read?
Answer: inactive

Question: And the activity [2]?
Answer: -92.5%

Question: And the activity change, negative = inhibition [3]?
Answer: 0%

Question: And the activity [4]?
Answer: 1.37%

Question: What about the activity [5] of the same compound?
Answer: 1.68%

Question: Which Potency [1] does the source give for `Cc1cc(Nc2ccc(NC(=O)c3ccc(Nc4ccnc5ccccc45)cc3)cc2)nc(N)n1` here?
Answer: 0.817 µM (active)

Question: And the activity [2]?
Answer: -15.9%

Question: And the Potency [3]?
Answer: 30.4 µM (active)

Question: And the activity [4]?
Answer: -17.6%

Question: What about the activity [5] of the same compound?
Answer: -11.7%

Question: What does the source list for `CCc1c(-c2ccccc2)c(-c2ccccc2)nn1-c1ccccc1-c1cccc(OCC(=O)O)c1`?
Answer: Potency [1]: inactive; activity [2]: -1.93%; activity change, negative = inhibition [3]: 0%; activity [4]: -56%; activity [5]: -7.07%
